From PubChem BioAssay AID449762 (Southern Research Specialized Biocontainment Screening …, 2010)
The campaign covered roughly 330,000 compounds. About 1,900 (0.58%) were called active. Another 4% or so got no clear call; they are omitted. A selection follows. Measured potencies and affinities stand elsewhere. A number with no mark means an inactive call. Rule as the data show it: inconclusive = inhibition above about 70% without an active follow-up result; inactive = below that.

Assay: M. tuberculosis growth inhibition, HTS (AID 449762);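 also: bacterial growth assessed after seven days of incubation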
Conditions: M. tuberculosis H37Rv growth inhibition, 7H9 media; at 25 µM; active compounds read high

Going from O=C(CN1C(=O)S/C(=C\c2ccc(F)cc2)C1=O)Nc1cccc(S(=O)(=O)NCc2ccco2)c1 to Fc1ccc(/C=N/NC2=Nc3cccc4cccc2c34)cc1, the inhibition falls from -0.96% to -8.86%.

Compared with C=CCNC(=O)C1CCN(c2cnccn2)CC1, COC(=O)C1CCN(C(=O)/C=C/c2ccccc2)CC1 is lower in inhibition: 1% for the first, -5.05% for the second.

Compared with Cc1ccnc(NC(=O)C2CCN(S(=O)(=O)c3cccc(C(F)(F)F)c3)CC2)c1, CC(C)c1ccc(OC(=O)c2cccc(S(=O)(=O)N3CCN(C)CC3)c2)cc1 is higher in inhibition: -6.67% for the first, 10.8% for the second.

Compared with Cn1c(O)c(C=Nc2ccc(Br)cc2)sc1=O, NC(N)=N/N=C/c1ccc(Br)cc1 is higher in inhibition: 2% for the first, 10.5% for the second.

Compared with N=c1oc2ccccc2cc1C(=O)Nc1ccccc1, N=c1oc2cc(O)ccc2cc1C(=O)Nc1ccccn1 is higher in inhibition: -6.06% for the first, 9.75% for the second.

Compared with O=C(NCc1nnc(SCC(=O)N2CCCC2)o1)c1ccc(F)cc1, CC12CCC(=O)N1C(C(=O)Nc1ccc(F)cc1)CS2 (stereo not drawn) is lower in inhibition: -1.8% for the first, -9.52% for the second.

Going from Cc1cc(C)c(C(=O)N(C)CC2CCCN(CCc3ccccc3F)C2)o1 (stereo not drawn) to Cc1cc(C(F)F)n2ncc(C(=O)N3CCc4ccccc4C3)c2n1, the inhibition falls from 7.36% to -2.51%.

Compared with CCOC(=O)C1(CCCc2ccccc2)CCN(C(=O)c2ccoc2)CC1, CCN(Cc1ccccc1)c1ccc(/C=N/N2CCOCC2)cc1 is higher in inhibition: 3.78% for the first, 11.3% for the second.

Going from O=C(Nc1cn(-c2ccccc2)nc1-c1ccc(Cl)cc1)c1ccccc1 to CC(=O)Nc1cn(-c2ccccc2)nc1-c1ccccc1, the inhibition falls from 12.2% to 8.61%.

First: Oc1cc(NCCc2cccnc2)cc2cccnc12
Second: Cc1csc(CNc2ncnc3ccc(-c4cccnc4)cc23)c1
The inhibition of the first is higher: 11.9% for the first, 2.87% for the second.

Going from NS(=O)(=O)c1cccc(NC(=O)c2ccc3nc[nH]c3c2)c1 to Cc1cccc(C(=O)NNC(=O)c2cccc(C)c2)c1, the inhibition falls from 1.29% to -16.6%.

Compared with CC(C)c1ccc(NC(=O)C2CSC3(C)CCC(=O)N23)cc1 (stereo not drawn), CC(C)n1ncc2c(C(=O)Nc3ccc(S(C)(=O)=O)cc3)cc(C3CC3)nc21 is lower in inhibition: 5.83% for the first, 2.05% for the second.

First: Cc1ccc(CNC(=O)c2ccc(N3CCC4(CC3)CC(c3ccccc3)=NO4)c(NC(=O)c3ccc(Br)cc3)c2)cc1
Second: Cc1cccc(C(=O)NNC(=O)c2ccccc2)c1
The inhibition of the first is higher: -2.65% for the first, -6.62% for the second.

Going from Nc1c(C(=O)OCC(=O)NCc2ccccc2)[nH]c(=O)[nH]c1=O to O=C(O)CNC(=S)NCc1ccccc1, the inhibition falls from 1.89% to -1.14%.

Going from Cc1[nH]c(=O)[nH]c(=O)c1/C=C/C(=O)O to CC(=O)c1c(C)[nH]c(C(=O)Nc2cccc(S(=O)(=O)N3CCOCC3)c2)c1C, the inhibition falls from -3.99% to -28%.

First: COc1ccc(-c2cc(C(F)F)n3ncc(C(=O)N4CCc5ccccc5C4)c3n2)cc1
Second: O=C(c1cc2ccccc2oc1=O)N1CCN(Cc2ccc3c(c2)OCO3)CC1
The inhibition of the first is higher: 15.6% for the first, -3.79% for the second.

Going from CCN(CC(=O)Nc1c(F)cccc1F)C(=O)c1ccc2c(c1)OCO2 to COC(=O)c1[nH]c2cccc(OC)c2c1NC(=O)CN1CCN(c2cccc(OC)c2)C(C)C1 (stereo not drawn), the inhibition rises from -12.6% to 52.6%.

Compared with COc1ccc(S(=O)(=O)CC(O)CN2CCCC2=O)cc1 (stereo not drawn), CCOC(=O)c1[nH]c2cc(OC)c(OC)cc2c1NC(=O)CN1CCN(c2ccc(OC)cc2)C(C)C1 (stereo not drawn) is lower in inhibition: -0.37% for the first, -2.17% for the second.

First: COc1cccc(N2C(=O)CN(Cc3ccc(OC)c(OC)c3)C2=S)c1
Second: CCn1c(=O)cc(SCC(=O)Nc2ccc(OC)c(OC)c2)c2ccccc21
The inhibition of the first is higher: 2.7% for the first, -7.13% for the second.

Compared with C/C(CC1CC2=C(CC1(C)C)C(C)(C)CCC2)=N\NC(N)=S (stereo not drawn), CC1=C(CC/C(C)=N/NC(N)=S)C(C)(C)CCC1 is higher in inhibition: -0.2% for the first, 12% for the second.

Compared with Cc1cc(C)cc(NC(=S)N2CCC(NC(=O)C3CCCCC3)CC2)c1, CC(=O)Nc1ccc(C(=O)CN2C(=O)NC3(CCCCCC3)C2=O)c(F)c1 is lower in inhibition: -1.01% for the first, -9.64% for the second.

Compared with CCOP(=O)(OCC)C(O)c1cc(OC)c(OC)c(OC)c1 (stereo not drawn), COc1cc(/C=C/c2cccc[n+]2C)ccc1OCC(=O)Nc1ccccc1C is lower in inhibition: 0.28% for the first, -9.56% for the second.

First: C(=N\NC1=Nc2cccc3cccc1c23)/c1ccccc1
Second: CCN(Cc1ccccc1)c1ccc(/C=N/NC(=S)NC(C)C)cc1
The inhibition of the first is lower: 9.94% for the first, 10.7% for the second.

First: C=C(c1ccccc1O)n1ccnc1
Second: NC(N)=N/N=C/c1ccccc1
The inhibition of the first is higher: 0.25% for the first, -2.68% for the second.

Compared with O=C(COc1ccccc1)NNC(=S)NC(=O)c1ccc(Cl)cc1Cl, O=C(COc1ccccc1)NNC(=S)NC(=O)c1ccccc1 is higher in inhibition: 55.5% for the first, 56.3% for the second.

First: O=C(c1cc(Br)c(Br)s1)N1CCN(C/C=C/c2ccccc2)CC1
Second: CC(=O)N/C(=C\c1ccccc1)C(=O)N1CCOCC1
The inhibition of the first is higher: -4.13% for the first, -6.38% for the second.

Going from OCCOCCn1c(C2CCCN2c2nc(-c3ccc(F)cc3)cs2)nc2cc(C(F)(F)F)ccc21 (stereo not drawn) to Cc1cccc(-n2cc(CNCCN3CCOC3=O)c(-c3cccc(F)c3)n2)c1, the inhibition falls from 2.16% to 1.99%.

Going from CCOc1ccc(-n2nnc3c(=O)n(C/C=C/c4ccccc4)cnc32)cc1 to COc1ccc(-c2oc3cccnc3c2C#CCO)cc1, the inhibition rises from -10.8% to 5.48%.

Compared with CC1(C)N=C(N)N=C(N)N1c1cccc(CN)c1, Nc1ccc(Br)cc1Br is lower in inhibition: -3.4% for the first, -6.59% for the second.

Compared with Brc1ccc2ncc(Br)cc2c1, O=C1CC2(CCCCC2)Oc2ccc(F)cc21 is lower in inhibition: 2.82% for the first, -0.1% for the second.

Compared with Cc1nn(Cc2ccccc2)c(C)c1CNC(=O)[C@H](C)N=C1NS(=O)(=O)c2ccccc21, CN(C)CCCN1c2ccc([N+](=O)[O-])cc2CCc2cc([N+](=O)[O-])ccc21 is lower in inhibition: 6.6% for the first, -1.94% for the second.

CCOc1cc(/C=C\[N+](=O)[O-])ccc1OCC(=O)N1CCOCC1 showed an inhibition of 3.95%.
